# Measurements published in PubChem BioAssay (NCI).
# Compounds without any hit were thinned out: in the full panel of roughly 79,000, 15% have a hit. A number with no mark means an inactive call. The source made the active and inactive calls. Cut-off read from the data, not from the text of the source: active = growth inhibition above about 70%; inactive = the rest.
# How the values were obtained:
# [1] = NCI Yeast Anticancer Drug Screen. Data for the rad50 strain (AID 155);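 note: 0% = growth of vehicle-only cultures of the same strain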; conditions: S. cerevisiae rad50 strain growth inhibition, stronger effect = higher value
# Outline: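 Inhibition values express reduced yeast growth in compound-treated cultures relative to vehicle-treated controls.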
# [2] = NCI Yeast Anticancer Drug Screen. Data for the mec2-1 strain (AID 157); conditions: S. cerevisiae mec2-1 strain, stronger effect = higher value
# Outline: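 Each compound was tested on mec2-1 yeast, a strain altered in DNA damage repair or cell cycle control. Growth inhibition is reported relative to vehicle.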
# [3] = NCI Yeast Anticancer Drug Screen. Data for the sgs1 mgt1 strain (AID 161);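 note: 0% = growth of cultures given vehicle only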; conditions: S. cerevisiae sgs1 mgt1 strain, stronger effect = higher value
# Outline: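 Inhibition of yeast growth, normalised to vehicle-treated controls, is reported for a strain bearing genetic alterations in DNA damage repair.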
# [4] = NCI Yeast Anticancer Drug Screen. Data for the cln2 rad14 strain (AID 165);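 note: 0% = growth equal to vehicle treated cultures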; conditions: S. cerevisiae cln2 rad14 strain, stronger effect = higher value
# Outline: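 Test compounds were added to cln2 rad14 yeast cultures; inhibition of growth was then determined by comparison with vehicle treatment.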
# [5] = NCI Yeast Anticancer Drug Screen. Data for the bub3 strain (AID 167); conditions: S. cerevisiae bub3 mutant strain, stronger effect = higher value
# Outline: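 Steps: expose the mutant yeast strain to compound; grow alongside vehicle-treated cultures; measure growth; express inhibition against the vehicle cultures.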
# [6] = NCI Yeast Anticancer Drug Screen. Data for the mlh1 rad18 strain (AID 175); conditions: S. cerevisiae mlh1 rad18 strain growth inhibition, stronger effect = higher value
# Outline: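 Inhibition values reflect reduced growth of mutant yeast versus vehicle-treated controls following compound exposure; the mutations affect DNA damage repair.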
# [7] = at 5.0 µM (retest, dose inferred, filed as 0.5)
# [8] = at 50.0 µM (retest, dose inferred, filed as 5.0)
SMILES,"growth inhibition [1, 7]","growth inhibition [1, 8]",growth inhibition ([1]; at 50.0 µM),"growth inhibition [2, 7]","growth inhibition [2, 8]",growth inhibition ([2]; at 50.0 µM),"growth inhibition [3, 7]","growth inhibition [3, 8]",growth inhibition ([3]; at 50.0 µM),"growth inhibition [4, 7]","growth inhibition [4, 8]",growth inhibition ([4]; at 50.0 µM),"growth inhibition [5, 7]","growth inhibition [5, 8]",growth inhibition ([5]; at 50.0 µM),"growth inhibition [6, 7]","growth inhibition [6, 8]",growth inhibition ([6]; at 50.0 µM)
COC(=O)Cn1/c(=N\N=C(/C)c2ccc(C)cc2)sc2ccccc21,-13%,7%,35%,-2%,-2%,26.7%,-10%,28%,40.4%,-10%,16%,15.3%,-11%,11%,35.9%,-20%,36%,40.6%
CCOC(=O)c1cc2c(nc1NCc1ccc(OC)c(OC)c1)/C(=C/c1ccccc1)CCCC2,38%,94% (active),90.2% (active),17%,93% (active),88.8% (active),47%,94% (active),91.8% (active),28%,84% (active),80.2% (active),49%,94% (active),92.5% (active),58%,92% (active),90.2% (active)
Oc1c(Cl)cc(Cl)cc1Br,-4%,83% (active),90.2% (active),5%,96% (active),97.4% (active),3%,72% (active),96.7% (active),0%,91% (active),54.5%,-7%,78% (active),84.7% (active),-2%,91% (active),88.1% (active)
CC(=O)OCCC1=CCC2CC1C2(C)C (stereo not given),-2%,2%,-22.6%,-40%,4%,7.2%,-3%,4%,-12.8%,-6%,-7%,23.4%,-10%,-5%,-16.2%,-3%,3%,-10.7%
COc1cccc(C2c3cc4c(cc3OC(NNc3ccccc3)C2C)OCO4)c1O (stereo not given),-8%,88% (active),94% (active),-5%,79% (active),95.3% (active),1%,93% (active),95.8% (active),19%,88% (active),94.2% (active),-8%,97% (active),96.8% (active),27%,91% (active),95.7% (active)
Cc1cn(C2CC(Br)C(COC(c3ccccc3)(c3ccccc3)c3ccccc3)O2)c(=O)[nH]c1=O (stereo not given),10%,97% (active),97.6% (active),6%,99% (active),98.3% (active),8%,33%,98.2% (active),2%,97% (active),96.8% (active),6%,99% (active),96.2% (active),8%,98% (active),97.9% (active)
Nc1ncnc2nc(-c3ccc(C[P+](c4ccccc4)(c4ccccc4)c4ccccc4)cc3)[nH]c12,-6%,77% (active),72% (active),11%,43%,66.2%,0%,78% (active),73.8% (active),-10%,61%,62.6%,11%,61%,54.8%,-6%,83% (active),69.8%
[Cl][Sn]([CH2][CH2][Sn]([Cl])([c]1ccccc1)[c]1ccccc1)([c]1ccccc1)[c]1ccccc1,99% (active),98% (active),94.5% (active),99% (active),97% (active),92.2% (active),99% (active),97% (active),95.2% (active),97% (active),96% (active),87.5% (active),96% (active),98% (active),90.9% (active),99% (active),98% (active),94.2% (active)
CN(C)CCN(C)N=Nc1c(-c2ccc(Cl)cc2)n[nH]c1C(F)(F)F,98% (active),99% (active),98.8% (active),99% (active),99% (active),99.7% (active),99% (active),99% (active),99.4% (active),99% (active),99% (active),99.3% (active),99% (active),99% (active),96% (active),99% (active),99% (active),99.5% (active)
CN(C)c1ccc(N=Nc2ccc3c4c(cccc24)-c2ccccc2-3)cc1,26%,94% (active),96.5% (active),-4%,96% (active),97.5% (active),3%,96% (active),97.4% (active),-1%,97% (active),95.8% (active),0%,95% (active),97% (active),-1%,95% (active),97% (active)
CCCCN(C(=O)c1ccccc1)C1CCC(=O)c2[nH]c3ccccc3c21 (stereo not given),-3%,1%,85.5% (active),-15%,-28%,89.3% (active),-7%,20%,76% (active),-13%,-1%,83.5% (active),-18%,12%,80.6% (active),2%,-15%,69.5%
O=C(CC1(O)CCCCC1)OC1CCCC1,-1%,0%,58.3%,-1%,-11%,-13.2%,1%,0%,5.85%,-14%,19%,62.8%,5%,-10%,-58.9%,7%,10%,6.2%
CCN(CC)c1c(C(=O)/C=C/c2ccc(F)cc2)c(-c2ccccc2)nn(C)c1=O,29%,29%,87.9% (active),2%,2%,90.6% (active),12%,12%,70.5% (active),16%,16%,90.3% (active),-3%,-3%,90.3% (active),1%,1%,86.2% (active)
COc1ccc(NC(=S)N/N=C/c2cccc(C)n2)cc1,8%,98% (active),67.4%,0%,94% (active),82.5% (active),13%,90% (active),86.5% (active),23%,88% (active),83.3% (active),-22%,85% (active),85.9% (active),10%,95% (active),89.4% (active)
Cc1cnc(Sc2ncccc2[N+](=O)[O-])[nH]c1=O,2%,7%,-7%,-3%,21%,43.1%,5%,14%,29.1%,-3%,2%,26.1%,6%,9%,-2.7%,0%,24%,27.9%
CCC(c1ccc(O)cc1)C(O)(CC)c1ccc(O)cc1 (stereo not given),-6%,-9%,46.4%,-10%,-4%,28.9%,-3%,35%,65.1%,-24%,-1%,26.1%,-11%,-11%,58.6%,-26%,-8%,14.3%
Nc1cc(Cl)c2c(c1)Cc1ccccc1-2,3%,96% (active),76.8% (active),2%,95% (active),9.45%,7%,96% (active),84.8% (active),-7%,94% (active),-22.4%,-6%,94% (active),70.8% (active),0%,94% (active),86.8% (active)
CCCCCCCCCCCC#CCCCCC(=O)O,87% (active),94% (active),56.8%,95% (active),97% (active),62.5%,93% (active),96% (active),83.7% (active),27%,91% (active),61%,96% (active),95% (active),67.7%,96% (active),95% (active),60%
Cc1[nH]c(=O)[nH]c(=S)c1C(=O)NC1C2CCCCC2NC2CCCCC21 (stereo not given),67%,96% (active),75.5% (active),49%,97% (active),83.3% (active),49%,97% (active),76.4% (active),74% (active),98% (active),85% (active),48%,97% (active),77.8% (active),46%,96% (active),71.9% (active)
Clc1ccc2nc3c(c(N4CCCCC4)c2c1)CCCC3,7%,99% (active),98.8% (active),4%,99% (active),99.2% (active),13%,99% (active),99.4% (active),2%,99% (active),99.2% (active),0%,99% (active),97% (active),11%,98% (active),99.2% (active)
